Inconclusive results are not listed. Some compounds were tested as several samples or in several runs, with calls that do not always agree. Calls of active or inactive are those of the source. Unless noted, calls follow the shape of the dose curve; as a rule, active = well fitted curve in the direction sought with a large enough effect in the repeat runs; inconclusive = weak or mixed curves; inactive = no such curve, though single readings can be large; an effect the other way counts as inactive or inconclusive.
Assays:
[1] = qHTS assay to identify small molecule agonists of the hypoxia (HIF-1) signaling pathway - cell viability counter screen (AID 1224844; calls by dose curve; also: nearly all actives have a fitted effect of over 50% in size; also: potency is read from the fitted curve at half-maximal effect)
Method in brief: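 Tox21 10K compounds were added to HRE-bla ME-180 cells (0.5% dialyzed FBS) and incubated 17 hrs at 37C; ATP-based CellTiter-Glo luminescence then reported cell viability in the same wells.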

[2] = qHTS assay to identify small molecule agonists of H2AX - cell viability counter screen (AID 1224847; calls by dose curve; also: nearly all actives have a fitted effect of over 30% in size; also: potency is read from the fitted curve at half-maximal effect; as to activity change, negative = cytotoxicity: top concentration of the series differs between compounds)
Method in brief: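 Counter-screen for viability: CellTiter-Glo ATP luminescence read after 3 h compound treatment (15-point titration, 0.76% DMSO final) of CHO-K1 cells at 37C, with 30 min room-temperature reagent incubation.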

[3] = qHTS assay to identify small molecule antagonists of the estrogen related receptor (ERR) signaling pathway from Tox21 library (AID 1224848); also: nearly all actives have a fitted effect of over 50% in size; also: potency is read from the fitted curve at half-maximal effect
Method in brief: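 Cells: ERR line, 2,000/well; 6 h preincubation 37 C/5% CO2. Cpd in DMSO via pin tool; 18 h, 37 C. ONE-Glo, 30 min RT, luminescence.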

[4] = qHTS assay to identify small molecule agonists of the estrogen related receptor (ERR) signaling pathway from Tox21 library (AID 1224849; calls by dose curve; also: nearly all actives have a fitted effect of over 15% in size); details: ERR reporter cell line, ONE-Glo luciferase, 18 h
Method in brief: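 Agonist signal is luciferase luminescence from an ERR reporter cell line treated 18 h at 37 C with DMSO-dissolved compounds, read 30 min after ONE-Glo addition at room temperature.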

[5] = qHTS RealTime-Glo MT Cell Viability Assay in HepG2 cells - 24 hour (AID 1224867); also: nearly all actives have a fitted effect of over 50% in size; also: potency is read from the fitted curve at half-maximal effect
Method in brief: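 Tox21 10K library screened in qHTS format on HepG2 cells carrying RealTime-Glo reagents. Compounds were added after a 5 h preincubation, and the luminescent signal from continuous culture was measured repeatedly during 40 h treatment.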

[6] = A CellTox Green Cytotoxicity Assay to monitor cytotoxicity in HEK293 cells - 0 hour (AID 1224869); also: nearly all actives have a fitted effect of over 50% in size; also: potency is read from the fitted curve at half-maximal effect
Method in brief: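 Cytotoxicity was tracked continuously in HEK293 cells by a DNA-binding dye excluded from viable cells. Compounds were transferred in DMSO 5 h after seeding; fluorescence was recorded at intervals up to 40 h.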

[7] = qHTS RealTime-Glo MT Cell Viability Assay in HepG2 cells - 40 hour (AID 1224870); also: nearly all actives have a fitted effect of over 50% in size; also: potency is read from the fitted curve at half-maximal effect
Method in brief: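 HepG2 cells mixed with RealTime-Glo MT reagents (NanoLuc plus cell-permeant prosubstrate) were seeded at 600 cells/well, incubated 5 h at 37 C/5% CO2, then pinned with compounds in DMSO; nonlytic luminescence tracked viability during 40 h treatment.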

[8] = qHTS assay to identify small molecule agonists of the hypoxia (HIF-1) signaling pathway (AID 1224846; active = well fitted activation curve with a large enough effect in the signal ratio in the repeat runs, not every such curve was filed as active; the % refers to the signal ratio)
Method in brief: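 Steps: seed ME-180 HRE-bla cells (2,000/well, 0.5% dialyzed FBS); incubate 5 hrs at 37C; pin-transfer compounds or DMSO; incubate 17 hrs; add LiveBLAzer B/G substrate CCF4-AM; measure reporter activation by FRET.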

[9] = qHTS RealTime-Glo MT Cell Viability Assay in HEK293 cells - 32 hour (AID 1224868); also: nearly all actives have a fitted effect of over 50% in size; also: potency is read from the fitted curve at half-maximal effect
Method in brief: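 Luminescence generated by NanoLuc from substrate produced by living HEK293 cells served as the viability signal. Each value reflects the reading at its stated time point during continuous 40 h compound exposure at 37 C.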

[10] = qHTS assay to identify small molecule agonists of H2AX (AID 1224845; active = well fitted activation curve with a large enough effect in the signal ratio in the repeat runs, not every such curve was filed as active; the % refers to the signal ratio)
Method in brief: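 Wild-type CHO-K1 cells plated overnight, then exposed 3 hr at 37C to compounds at 15 concentrations (0.76% DMSO). Lysed, then HTRF anti-pH2AX(S139)-cryptate/anti-H2AX-d2 detection after 24 hr at room temperature; emissions 665 and 620 nm.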

[11] = at 92.4 µM (top of the series) unless noted
% is scaled to controls: 0 for no effect and ±100 for the full control effect.

CN1C(=O)c2ccccc2C1=O
inactive: Potency [1] | Potency [2] | Potency [3] | activity change, positive = activation [4, 11] 1.36% | Potency [5] | Potency [6] | Potency [7]

CC(=O)OCCN(CCOC(C)=O)c1ccc(N=Nc2ccc([N+](=O)[O-])cc2C#N)cc1
active: Potency [2] 50.5 µM | Potency [3] 61.1 µM
inactive: Potency [1] | outcome [8] | activity change, positive = activation [4, 11] -46.9% | Potency [5] | Potency [6] | Potency [7]

CC(=O)NC1(c2cccc(F)c2)CCN(CC[C@@]2(c3ccc(Cl)c(Cl)c3)CN(c3ccccc3)C(=O)CO2)CC1
inactive: outcome [8] | Potency [6]
active: Potency [1] 39 µM | Potency [5] 43.8 µM | Potency [9] 17.4 µM | Potency [7] 43.8 µM

O=C1c2ccccc2C(=O)c2c(O)c(O)cc(O)c21
inactive: Potency [1] | outcome [8] | Potency [3] | activity change, positive = activation [4, 11] -7.48% | Potency [5] | Potency [9] | Potency [6] | Potency [7]

C[C@]12CC[C@@H]3c4ccc(O)cc4CC[C@H]3[C@@H]1CC[C@@H]2OC(=O)CCC1CCCC1
inactive: Potency [1] | activity change, positive = activation ([4]; at 42.5 µM (top of the series)) -30% | activity change, positive = activation ([4]; at 92.4 µM (top of the series)) -67.7% | Potency [7]
active: Potency [2] 56.6 µM | Potency [3] 54.5 µM | Potency [9] 43.6 µM
49 µM (active) and inactive: Potency [5]

Cc1cc(=O)c2c(O)c3c(O)cc(=O)c4c3c3c(cc(O)c1c23)C(C)(C)C=4O
inactive: activity change, negative = cytotoxicity [1] 15.9% [at 15.8 µM] | activity change, negative = cytotoxicity [5] -25.2% [at 15.8 µM]
active: Potency [9] 1.17 µM | Potency [6] 3.69 µM

O=[N+]([O-])c1ccc(O/N=C/c2cc(Br)c(O)c(Br)c2)c([N+](=O)[O-])c1
inactive: Potency [1] | outcome [8] | Potency [5] | Potency [6] | Potency [7]

CC(=O)c1cc2ccccc2s1
inactive: Potency [1] | outcome [8] | Potency [2] | Potency [5] | Potency [9] | Potency [6] | Potency [7]

Oc1cccc(Nc2ccccc2)c1
active: Potency [9] 14.4 µM
inactive: Potency [1] | outcome [8] | Potency [5] | Potency [6] | Potency [7]

Oc1ccc(Cl)c2cccnc12
active: Potency [3] 29.8 µM
inactive: Potency [1] | outcome [8] | Potency [2] | activity change, positive = activation [4, 11] -56.3% [at 42.5 µM] | Potency [5] | Potency [6] | Potency [7]

CS(=O)(=O)c1ccc(-c2cn3ccccc3n2)cc1
active: Potency [1] 23.9 µM | Potency [2] 31 µM
inactive: outcome [8] | Potency [3] | Potency [7]

Oc1c(I)cc(I)c2cccnc12
inactive: Potency [1] | Potency [2] | activity change, positive = activation [4, 11] -8.8% [at 42.5 µM] | Potency [5] | Potency [7]

O=[N+]([O-])c1ccc(Nc2ccc(Nc3ccccc3)c(S(=O)(=O)O)c2)c([N+](=O)[O-])c1
inactive: Potency [1] | outcome [8] | Potency [2] | Potency [5] | Potency [9] | Potency [6] | Potency [7]

COC(=O)CS
inactive: Potency [1] | outcome [8] | Potency [2] | Potency [5] | Potency [9] | Potency [7]

Brc1cc2ccccc2c2ccccc12
inactive: activity change, positive = activation [4, 11] -24% | Potency [5] | Potency [6] | Potency [7]
active: Potency [1] 44 µM

O=c1cc(-c2ccccc2)oc2cc(O)cc(O)c12
inactive: Potency [1] | Potency [10] | Potency [6]

O=C1c2ccccc2C(=O)C1c1ccc(Br)cc1
inactive: Potency [1] | outcome [8] | Potency [2] | Potency [3] | Potency [5] | Potency [9] | Potency [6] | Potency [7]
active: activity change, positive = activation [4, 11] 99.8% [at 42.5 µM]

Oc1cc2c(cc1O)[C@H]1c3ccc(O)c(O)c3OC[C@@]1(O)C2
inactive: Potency [1] | outcome [8] | activity change, positive = activation [4, 11] -31.7% | Potency [6]
active: Potency [3] 49.2 µM | Potency [5] 49.6 µM

CCOC(=O)c1ccc(C#Cc2ccc3c(c2)C(C)(C)CCS3)nc1
inactive: Potency [1] | outcome [8] | Potency [5] | Potency [6] | Potency [7]

C[C@@H](O[C@H]1OCCN(Cc2n[nH]c(=O)[nH]2)[C@H]1c1ccc(F)cc1)c1cc(C(F)(F)F)cc(C(F)(F)F)c1
active: Potency [1] 21.3 µM | Potency [3] 23.7 µM | Potency [5] 21.3 µM | Potency [7] 21.3 µM
inactive: activity change, positive = activation [4, 11] -53.3% [at 42.5 µM] | Potency [6]
